This note sets out measurements from PubChem BioAssay (Tox21).

The structures appear in SMILES notation. Unmarked numbers belong to inactive results. Inconclusive results are not listed. The source made the active and inactive calls. Unless noted, the call rests on the fitted dose curve; in most records, active means well fitted curve in the direction sought with a large enough effect in the repeat runs; inconclusive means weak or mixed curves; inactive means no such curve, though single readings can be large; an effect the other way counts as inactive or inconclusive.

Test [1] addresses Thyrotropin receptor (Homo sapiens) (UniProt P16473). Kind of test: qHTS assay to identify small molecule agonists of the thyroid stimulating hormone receptor (TSHR) signaling pathway (AID 1224843; calls by dose curve; further: nearly all actives have a fitted effect of over 45% in size). Put shortly: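 Agonist-mode screen: TSHR HEK293 cells received test chemicals for half an hour at room temperature, then HTRF cAMP detection reagents for one hour prior to fluorescence measurement. Each chemical ran as a 15-concentration series, triplicated.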
Background: In qHTS, concentration-response curves come from the screen itself.

Test [2] is described as follows: qHTS assay to identify small molecule agonists of the hypoxia (HIF-1) signaling pathway - cell viability counter screen (AID 1224844; calls by dose curve; further: nearly all actives have a fitted effect of over 50% in size; further: potency means the concentration at half of the fitted maximal effect). Put shortly: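 Same wells as the HIF-1 reporter screen; ME-180 cells carrying HRE-bla, 17 hr treatment at 37C; CellTiter-Glo luminescence read after 30 min at room temperature.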
Test [3] can be described thus: qHTS assay to identify small molecule agonists of the hypoxia (HIF-1) signaling pathway (AID 1224846; active means well fitted activation curve with a large enough effect in the signal ratio in the repeat runs, not every such curve was filed as active; the % refers to the signal ratio). The gist of the method: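 In ME-180 cells bearing an HRE-bla construct, 17 h treatment with DMSO-dissolved compounds at 37C was followed by CCF4-AM loading to quantify reporter induction.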
Test [4] in a line: qHTS assay to identify small molecule agonists of H2AX - cell viability counter screen (AID 1224847; calls by dose curve; further: nearly all actives have a fitted effect of over 30% in size; further: potency means the concentration at half of the fitted maximal effect). The gist of the method:
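CHO-K1 cells plated overnight at 37C, then exposed 3 h at 37C to compounds at 15 concentrations (0.76% DMSO final). Viability by CellTiter-Glo luminescence after 30 min at room temperature.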

Test [5] in a line: qHTS assay to identify small molecule antagonists of the estrogen related receptor (ERR) signaling pathway from Tox21 library (AID 1224848). Further: nearly all actives have a fitted effect of over 50% in size. Put shortly: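 Quantitative high-throughput format: ERR reporter cells (2,000/well) pre-incubated 6 h, treated 18 h at 37 C with compounds in DMSO alongside positive and negative controls, then read by ONE-Glo luminescence.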
A short description of test [6]: qHTS assay to identify small molecule agonists of the estrogen related receptor (ERR) signaling pathway from Tox21 library (AID 1224849; calls by dose curve; further: nearly all actives have a fitted effect of over 15% in size). The settings on record: ERR reporter cell line, ONE-Glo luciferase, 18 h; at 92.4 µM (top of the series) unless noted. Put shortly:
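Reporter cells (ERR, NTP source) treated with Tox21 10K compounds 18 h, 37 C. Readout: ONE-Glo luminescence, 30 min RT.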

The nature of test [7]: qHTS RealTime-Glo MT Cell Viability Assay in HepG2 cells - 24 hour (AID 1224867). Further: nearly all actives have a fitted effect of over 50% in size. The gist of the method:
(§1)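 Cell number in HepG2 cultures estimated from NanoLuc luminescence generated by metabolic reduction of a prosubstrate by living cells. The homogeneous, nonlytic format allowed repeated reads at 0, 8, 16, 24, 32 and 40 h of compound exposure.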

The nature of test [8]: qHTS RealTime-Glo MT Cell Viability Assay in HEK293 cells - 32 hour (AID 1224868). Further: nearly all actives have a fitted effect of over 50% in size. Further: potency means the concentration at half of the fitted maximal effect. The gist of the method:
(§2)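 Homogeneous bioluminescent viability format in HEK293 cells (600 cells/well). Following 5 h at 37 C/5% CO2, 23 nL compound was pintooled; the signal was measured repeatedly during 40 h incubation.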

Test [9] can be described thus: A CellTox Green Cytotoxicity Assay to monitor cytotoxicity in HEK293 cells - 0 hour (AID 1224869). Further: nearly all actives have a fitted effect of over 50% in size. The gist of the method:
(§3)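 Homogeneous no-lysis format: HEK293 cell suspension mixed with CellTox Green reagent, seeded, incubated 5 h at 37 C/5% CO2, then dosed by pintool with compound in DMSO.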

A short description of test [10]: qHTS RealTime-Glo MT Cell Viability Assay in HepG2 cells - 40 hour (AID 1224870). Further: nearly all actives have a fitted effect of over 50% in size. The gist of the method:
(§4)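 HepG2 cells (600/well) mixed with RealTime-Glo MT reagent, settled 5 h at 37 C/5% CO2 before compound addition. Nonlytic NanoLuc luminescence from viable-cell prosubstrate reduction read repeatedly during 40 h treatment at 37 C.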

Test [11] is described as follows: qHTS RealTime-Glo MT Cell Viability Assay in HEK293 cells - 16 hour (AID 1224872). Further: nearly all actives have a fitted effect of over 50% in size. Further: potency means the concentration at half of the fitted maximal effect. Put shortly:
as §2

A short description of test [12]: qHTS RealTime-Glo MT Cell Viability Assay in HepG2 cells - 8 hour (AID 1224873). Further: nearly all actives have a fitted effect of over 55% in size. The gist of the method:
as §4

A short description of test [13]: qHTS RealTime-Glo MT Cell Viability Assay in HEK293 cells - 40 hour (AID 1224874). Further: nearly all actives have a fitted effect of over 50% in size. Further: potency means the concentration at half of the fitted maximal effect. Particulars: RealTime-Glo luminescence; max response: hits give low values. Put shortly:
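Measured as luminescence from the same continuously cultured HEK293 wells at successive time points (0, 8, 16, 24, 32, 40 h) after compound addition. Reagent present from seeding; dosing at 5 h; incubation 37 C.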

Test [14] in a line: A CellTox Green Cytotoxicity Assay to monitor cytotoxicity in HepG2 cells - 16 hour (AID 1224876). Further: nearly all actives have a fitted effect of over 45% in size. Further: potency means the concentration at half of the fitted maximal effect. The gist of the method: (§5)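 Fluorescent DNA-binding dye, 600 HepG2 cells/well, 5 h preincubation then compound in DMSO; same plates read at 0–40 h, 37 C.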
Test [15] can be described thus: qHTS RealTime-Glo MT Cell Viability Assay in HepG2 cells - 32 hour (AID 1224877). Further: nearly all actives have a fitted effect of over 55% in size. Further: potency means the concentration at half of the fitted maximal effect. Put shortly:
as §1

Test [16] in a line: A CellTox Green Cytotoxicity Assay to monitor cytotoxicity in HepG2 cells - 24 hour (AID 1224878). Further: nearly all actives have a fitted effect of over 45% in size. Further: potency means the concentration at half of the fitted maximal effect. The gist of the method: as §5
Test [17] can be described thus: A CellTox Green Cytotoxicity Assay to monitor cytotoxicity in HepG2 cells - 40 hour (AID 1224879). Further: nearly all actives have a fitted effect of over 40% in size. Further: potency means the concentration at half of the fitted maximal effect. The gist of the method: as §5
Test [18] is described as follows: qHTS assay to identify small molecule agonists of H2AX (AID 1224845; active means well fitted activation curve with a large enough effect in the signal ratio in the repeat runs, not every such curve was filed as active; the % refers to the signal ratio). Put shortly:
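Wild-type CHO-K1 cells, plated overnight, exposed 3hr at 37C to 15 concentrations (0.76% DMSO final). Lysed, then HTRF anti-pH2AX (S139) cryptate and anti-H2AX-d2 antibodies, 24 hr room temperature; 665/620 nm emission read.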

Test [19] is described as follows: A CellTox Green Cytotoxicity Assay to monitor cytotoxicity in HEK293 cells - 40 hour (AID 1224871). Further: nearly all actives have a fitted effect of over 45% in size. Further: potency means the concentration at half of the fitted maximal effect. Put shortly: as §3
Test [20] is described as follows: A CellTox Green Cytotoxicity Assay to monitor cytotoxicity in HEK293 cells - 24 hour (AID 1224875). Further: nearly all actives have a fitted effect of over 45% in size. Further: potency means the concentration at half of the fitted maximal effect. Put shortly: as §3
On the % scale 0 is the no-effect control and ±100 the full control effect.

Sequence of Thyrotropin receptor (Homo sapiens) (P16473 whole entry, looked up): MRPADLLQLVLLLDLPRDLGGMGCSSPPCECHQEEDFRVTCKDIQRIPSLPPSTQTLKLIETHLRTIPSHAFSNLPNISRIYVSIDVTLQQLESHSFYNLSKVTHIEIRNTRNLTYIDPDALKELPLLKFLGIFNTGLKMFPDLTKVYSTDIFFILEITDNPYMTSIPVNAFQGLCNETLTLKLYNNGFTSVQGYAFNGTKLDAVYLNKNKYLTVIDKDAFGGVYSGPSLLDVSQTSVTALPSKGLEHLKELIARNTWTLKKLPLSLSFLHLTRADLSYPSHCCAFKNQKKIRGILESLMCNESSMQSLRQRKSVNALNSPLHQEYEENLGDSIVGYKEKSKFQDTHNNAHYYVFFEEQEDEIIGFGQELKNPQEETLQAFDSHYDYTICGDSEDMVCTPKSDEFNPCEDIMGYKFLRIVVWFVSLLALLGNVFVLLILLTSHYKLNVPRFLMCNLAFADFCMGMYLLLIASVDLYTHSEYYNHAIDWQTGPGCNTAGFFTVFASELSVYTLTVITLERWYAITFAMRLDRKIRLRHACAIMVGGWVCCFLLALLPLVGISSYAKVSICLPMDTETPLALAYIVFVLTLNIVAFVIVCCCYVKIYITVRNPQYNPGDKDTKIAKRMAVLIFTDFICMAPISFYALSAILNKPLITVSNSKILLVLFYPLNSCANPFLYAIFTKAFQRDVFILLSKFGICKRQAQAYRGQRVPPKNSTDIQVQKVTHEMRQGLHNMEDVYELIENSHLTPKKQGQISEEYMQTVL

Consider `O=C1NCCN1`, for which the Potency result in [1], in test [2], in test [4], in test [5], in test [7] and in [8] was “inactive” in each case. Further, the Potency result in test [9], in [10], in test [11], in test [12], in test [14] and in test [15] was “inactive” each time. Also, the Potency result in test [16] and in test [17] was “inactive” each time. In test [3], the molecule was called inactive. Further, in test [6], the activity change, positive = activation is 2.98%. In test [13], the max response is 4.04%.
For the molecule `Cc1ccccc1N1C(=O)c2cc(S(N)(=O)=O)c(Cl)cc2NC1C` (configuration not stated), the Potency entry in test [1], in test [2], in test [18], in test [4], in [7] and in [8] was “inactive” each time. In addition, the Potency result in test [9], in test [10], in test [19], in test [11], in test [12] and in test [20] was “inactive” each time. Also, the Potency entry in test [14], in [15], in [16] and in [17] was “inactive” in each case. The max response in [13] is -9.78%.
In the case of `CCCCN(CCCC)CCCOC(=O)c1ccc(N)cc1`, the Potency entry in [1], in test [2], in test [18], in [4], in [7] and in test [8] was “inactive” throughout. The Potency result in test [10], in test [19], in test [11], in test [12], in [20] and in test [15] was “inactive” throughout. The Potency result in test [16] and in [17] was “inactive” in each case. The max response in [13] is -19.3%.
Consider `CCCCCCCCCCCC[N+](C)(C)CC(=O)[O-]`, for which the Potency entry in test [1], in test [2], in test [18], in test [7], in test [8] and in test [9] was “inactive” each time. Moreover, the Potency result in test [10], in [11], in test [12] and in test [15] was “inactive” each time. The call in test [3] was inactive. Besides, the max response in [13] was -3.41%.
For the molecule `Nc1ccc(S(=O)(=O)O)c(N)c1`, the Potency result in test [1], in [2], in [4], in test [5], in test [7] and in test [9] was “inactive” each time. Moreover, the Potency result in [10], in [19], in test [11], in test [12], in [14] and in test [15] was “inactive” each time. In addition, the Potency result in test [16] and in test [17] was “inactive” throughout. Moreover, the call in test [3] was inactive. In addition, in test [6], the activity change, positive = activation is 1.48%. Besides, the max response in test [13] is -8.29%.
In the case of `CCCCCCCCCCCCCCC[C@H](O)[C@@H](N)CO`, the Potency entry in test [1], in test [2] and in [18] was “inactive” in each case. Besides, the Potency was 49.2 µM (active) in test [4]; 23.9 µM (active) in test [8]; 23.9 µM (active) in test [19]; 21.3 µM (active) in test [11]; 26.8 µM (active) in test [13]; 21.3 µM (active) in test [20]. Also, the Potency in test [14] was 23.9 µM (active); in test [15] it was 26.8 µM (active); in [16], 26.8 µM (active); in [17], 26.8 µM (active).
As for `CNC(=S)NC`, the Potency result in [1], in [18], in test [4], in [7], in test [8] and in test [9] was “inactive” throughout. The Potency entry in test [10], in test [19], in test [11], in [12], in test [20] and in [14] was “inactive” throughout. In addition, the Potency entry in test [15] and in test [16] was “inactive” each time. Besides, the figures for the Potency in [2] and in test [17] were 11 µM (active) and 54.9 µM (active), respectively.
